High-throughput results from PubChem BioAssay.
SARS PLpro yeast: qHTS of Yeast-based Assay for SARS-CoV PLP; Potency, µM (top dose mostly 32.9 µM), for the others: at the highest dose activity, positive = growth rescue, hits mostly activators; 0.19% of 330,000 active; AID 485353, 2010; S. cerevisiae expressing SARS-CoV PLpro, growth rescue; calls by dose curve; note: potency is the fitted concentration of half-maximal effect; 0% is about no effect; nearly all actives have a fitted effect of over 55% in size
Shiga toxin inh: A qHTS for Small Molecule Inhibitors of Shiga Toxin; 9.2% of 290,000 active; inhibition, % at 38.7 µM; Vero cells, Shiga toxin protein synthesis inhibition reporter; in the data active = inhibition mostly above about 28%, no sharp cut-off; inactive = mostly below about 43%; note: 0% is about no effect
CHX counter: Cycloheximide Counterscreen for Small Molecule Inhibitors of Shiga Toxin; 12% of 300,000 active; max response, %; cell reporter, cycloheximide protein synthesis inhibition counterscreen; AID 2314, 2010; in the data active = max response mostly above about 13%, no sharp cut-off; inactive = mostly below about 14%; note: read at 38.3 µM for the half of the compounds with a filed dose; 0% is about no effect
AMA1 RON2 block: qHTS for Inhibitors of AMA1-RON; Towards Development of Antimalarial Drug Lead: Primary Screen. AlphaScreen AMA1-biotinylated RON2 peptide binding. AID 720542, 2013. Plasmodium falciparum AMA1 (3D7) - RON2 peptide interaction. 0.2% of 360,000 active. Potency, µM (series often up to 58.2 µM), without a hit: top-dose activity change, negative = inhibition, actives largely listed as inhibitors;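 note: potency is the fitted concentration of half-maximal effect; 0% = vehicle wells and -100% = peptide control; nearly all actives have a fitted effect of over 45% in size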
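AMA1 (3D7) with his tag at 25 nM final met compounds first, then biotinylated RON2 peptide at 25 nM; detection used donor plus acceptor beads, 10 µg/mL apiece, read by AlphaScreen after 30 min at room temperature.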
Pf growth 96h: Primary qHTS for delayed death inhibitors of the malarial parasite plastid, 96 hour incubation; P. falciparum luciferase reporter growth, 96 h; Potency, µM (titrated, usually from 28.7 µM), without a hit: at the highest dose activity change, negative = inhibition, usual class: inhibitors; 6.9% of 320,000 active; AID 504834, 2011; note: potency is the fitted concentration of half-maximal effect; % is set by controls: 0 for no effect and ±100 for the full control effect
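Two parasite generations (96 h, 37 C, 5% CO2) of compound exposure in infected erythrocytes (0.05% parasitemia, 2% hematocrit). Luciferase-reporter P. falciparum; decreased luminescence indicates inhibited growth, aimed at apicoplast-acting delayed death.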
Pf growth 48h: Primary qHTS for delayed death inhibitors of the malarial parasite plastid, 48 hour incubation; P. falciparum luciferase growth in erythrocytes, 48 h; Potency, µM (doses to about 28.7 µM), without a hit: top-dose activity change, negative = inhibition, usual class: inhibitors; 5.9% of 310,000 active; note: potency is the fitted concentration of half-maximal effect; % is set by controls: 0 for no effect and ±100 for the full control effect
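Firefly luciferase activity from engineered P. falciparum reports growth; inhibitors lower the luminescent signal. Cultures contained 2% hematocrit erythrocytes at 0.1% final parasitemia.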
The depositor's hits bear a star; [ ] = another dose, or the depositor's remark. Shown are actives, neighbours in structure and some others; about 19% of the full set was active somewhere. Unless noted, calls come from the whole dose curve; as a rule, active = well fitted curve in the direction sought with a large enough effect; inconclusive = small, poorly fitted or top-dose-only effect, or another doubt; inactive = no such curve, though single readings can be large; an effect the other way counts as inactive or inconclusive.

CCCCn1c(N)c(N(CC(C)C)C(=O)CSCc2ccc(Cl)c(Cl)c2)c(=O)[nH]c1=O was read as SARS PLpro yeast 2.5%, AMA1 RON2 block -20.1%, Pf growth 96h inconclusive and Pf growth 48h 11.7µM*.
CCOc1nc(-c2ccc(Cl)cc2)nc2ccccc12 was read as SARS PLpro yeast 2.3%, Shiga toxin inh 8.9, CHX counter -1.1, AMA1 RON2 block 24.9%, Pf growth 96h 20.8% and Pf growth 48h 15.2%.
For O=C(O)c1ccc2c(=O)n3c(nc2c1)/C(=C/c1cccc(Cl)c1Cl)CCCC3 the results were SARS PLpro yeast -9.9%, Shiga toxin inh -7.2, CHX counter -3.0, AMA1 RON2 block 15.5%, Pf growth 96h 11.7µM* and Pf growth 48h -25.2%.
For CN(C)CCNc1oc(COc2cccc(Cl)c2)nc1C#N the results were SARS PLpro yeast -2.0%, Shiga toxin inh 6.5, CHX counter -2.0, AMA1 RON2 block -3.1%, Pf growth 96h -8.2% and Pf growth 48h -0.5%.
Screening O=C(NN1CCN(Cc2ccccc2Cl)CC1)c1ccc(Br)cc1 returned SARS PLpro yeast 3.1%, Shiga toxin inh -6.7, CHX counter -5.2, AMA1 RON2 block -6.7%, Pf growth 96h -22.9% and Pf growth 48h inconclusive.
Screening Cc1cccc2cc3c(nc12)-c1ccccc1C3=O returned SARS PLpro yeast 1.6%, Shiga toxin inh 42.6*, CHX counter 17.3*, AMA1 RON2 block 22.6%, Pf growth 96h 0.0% and Pf growth 48h -15.9%[0.00184 µM].
COc1ccc(Cc2nnc(NC(=O)Nc3ccccc3F)s2)cc1OC was read as SARS PLpro yeast -9.9%, Shiga toxin inh -10.7, CHX counter -1.3, AMA1 RON2 block -0.9%, Pf growth 96h 11.7µM* and Pf growth 48h inconclusive.
For CCCN1C(=O)c2ccccc2NC1c1ccc(C)cc1 (stereo not drawn) the results were SARS PLpro yeast -0.8%, Shiga toxin inh 43.2, CHX counter 5.6, AMA1 RON2 block -7.8%, Pf growth 96h inconclusive and Pf growth 48h inconclusive.
For COc1cc(C(=O)NCC(c2ccco2)N2CCCC2)ccc1OCc1ccc(Cl)cc1Cl (stereo not drawn) the results were AMA1 RON2 block -19.3%.
For Cc1ccc(C)c(OCc2cc(C(=O)N3CCN(c4ccccc4)CC3)no2)c1 the results were SARS PLpro yeast -2.9%, Shiga toxin inh 97.6*, CHX counter 92.7*, AMA1 RON2 block -8.8%, Pf growth 96h -8.0% and Pf growth 48h 3.8%.
Screening O=C(Nc1ccccc1)C1=C[C@H](C2CCCCC2)C[C@H](OCCCCO)O1 returned AMA1 RON2 block 12.6%.
`CCOC(=O)Cn1cnc2c(sc3nc(C)cc(C)c32)c1=O` gave SARS PLpro yeast 0.8%, Shiga toxin inh 16.5, CHX counter 20.4*, AMA1 RON2 block -2.0%, Pf growth 96h 21.9% and Pf growth 48h 3.4%.
`CCc1nnc(NC(=O)CSc2ncnc3c2cnn3-c2ccc(OC)cc2)s1` gave SARS PLpro yeast 0.2%, Shiga toxin inh -9.5, CHX counter -0.8, AMA1 RON2 block 15.5%, Pf growth 96h 0.0037µM* and Pf growth 48h 57.3%.
Screening O=C(c1ccc(Sc2cccc(Cl)c2)c([N+](=O)[O-])c1)N1CCN(c2ccccn2)CC1 returned SARS PLpro yeast 0.1%, Shiga toxin inh 11.8, CHX counter -2.7, AMA1 RON2 block inconclusive, Pf growth 96h inconclusive and Pf growth 48h -15.1%.
Screening CC(SC1=NCCN1S(=O)(=O)c1ccc(F)cc1)c1ccccc1 (stereo not drawn) returned SARS PLpro yeast -0.1%, Shiga toxin inh -0.1, CHX counter 0.8, AMA1 RON2 block 16.9%, Pf growth 96h 11.7µM* and Pf growth 48h inconclusive.
Screening CCN1CCN(C(=O)c2ccc(N3CC4CC(C3)c3cccc(=O)n3C4)c([N+](=O)[O-])c2)CC1 (stereo not drawn) returned SARS PLpro yeast 0.6%, Shiga toxin inh -1.1, CHX counter -5.1, AMA1 RON2 block -0.9%, Pf growth 96h inconclusive and Pf growth 48h 0.9%.
N#C/C(=C\c1ccc(Cl)c([N+](=O)[O-])c1)c1ccccn1 was read as SARS PLpro yeast -1.9%, Shiga toxin inh -11.4, CHX counter 12.0, AMA1 RON2 block inconclusive, Pf growth 96h 41.0%[5.75 µM] and Pf growth 48h 17.6%[5.75 µM].
Cc1noc(C)c1N=Nc1ccccc1C(=O)O was read as SARS PLpro yeast -0.7%, Shiga toxin inh -10.7, CHX counter -4.2, AMA1 RON2 block -12.9%, Pf growth 96h 14.9% and Pf growth 48h 3.7%.
`CC(C)(C)NC(=O)CCN(/N=C/c1ccccc1O)C1=NS(=O)(=O)c2ccccc21` gave SARS PLpro yeast 1.7%, Shiga toxin inh -9.6, CHX counter -1.6, AMA1 RON2 block -0.9%, Pf growth 96h 22.8% and Pf growth 48h inconclusive.
For Cc1cc(C(=O)N2CCCC(C(=O)c3ccc(Oc4ccccc4)cc3)C2)n[nH]1 (stereo not drawn) the results were SARS PLpro yeast -40.7%, Shiga toxin inh -2.2, CHX counter -1.5, AMA1 RON2 block -11.9%, Pf growth 96h inconclusive and Pf growth 48h 10.4µM*.
`COC(=O)c1ccc(C(=O)OC)c(NC(=O)CN(c2ccc3c(c2)OCO3)S(C)(=O)=O)c1` gave SARS PLpro yeast 0.3%, Shiga toxin inh -6.4, CHX counter -1.3, AMA1 RON2 block -7.4% and Pf growth 48h -11.4%.
Screening O=C(NC1CCCc2ccccc21)c1cccc(S(=O)(=O)N2CCN(c3ccccc3)CC2)c1 (stereo not drawn) returned SARS PLpro yeast inconclusive, Shiga toxin inh -14.7, CHX counter -1.3, AMA1 RON2 block -8.4% and Pf growth 48h 10.4µM*.
Screening Cc1ccc(-n2c(C)cc(C(=O)COC(=O)c3ccc[nH]c3=O)c2C)cc1 returned SARS PLpro yeast -11.0%, Shiga toxin inh 57.9*, CHX counter 40.5*, AMA1 RON2 block -9.3%, Pf growth 96h inconclusive and Pf growth 48h 12.3%.
For COc1ccc2c(c1OC)C(=O)OC2Nc1nc(-c2cccc([N+](=O)[O-])c2)cs1 (stereo not drawn) the results were SARS PLpro yeast -6.1%, Shiga toxin inh 42.9*, CHX counter 56.9*, AMA1 RON2 block -21.0%, Pf growth 96h 49.0% and Pf growth 48h 36.3%.
`CCCCNC(=O)C1CCN(Cc2ccc(OCc3ccccc3)c(OC)c2)CC1` gave SARS PLpro yeast 2.7%, Shiga toxin inh 44.1*, CHX counter 41.7*, AMA1 RON2 block 4.4%, Pf growth 96h -19.9% and Pf growth 48h 72.4%.
Screening CC(=O)N1c2ccccc2C(C)(c2ccccc2)CC1(C)C (stereo not drawn) returned SARS PLpro yeast -36.4%, Shiga toxin inh 5.1, CHX counter -4.0, AMA1 RON2 block -15.3% and Pf growth 48h 9.28µM*.
